# Assay results: PubChem BioAssay (NCATS)
# Results filed as inconclusive are left out. Entries that show only a call come without a potency. Values without a mark were called inactive. Active and inactive are the calls of the source. The call rests on the fitted dose curve; in most records, active means well fitted curve in the direction sought with a large enough effect; inconclusive means small, poorly fitted or top-dose-only effect, or another doubt; inactive means no such curve, though single readings can be large; an effect the other way counts as inactive or inconclusive.
# Legend:
# [1] = biological target: Tumor susceptibility gene 101 protein (Homo sapiens) (UniProt Q99816); test: qHTS Assay for Iinhibitors of HIV-1 Budding by Blocking the Interaction of PTAP/TSG101: Hit Validation (AID 651600); further: nearly all actives have a fitted effect of over 70% in size; further: potency means the concentration at half of the fitted maximal effect
# How it was run: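 Measuring PTAP–Tsg101 interaction by FP: protein at 10 uM and fluorescent peptide at 50 nM (final), buffer 10 mM HEPES pH 7.5 with 0.15 M NaCl, 3 mM EDTA, 0.1 mM TCEP, 0.01% Tween 20; 20 min incubation, r.t.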
# [2] = biological target: Rap guanine nucleotide exchange factor 3 (Homo sapiens) (UniProt O95398); test: Confirmatory qHTS for antagonist of cAMP-regulated guanine nucleotide exchange factor 3 (EPAC1) (AID 1645880); settings: EPAC1 Rap1B-BODIPY-GDP exchange, fluorescence; activity, negative = inhibition: at 115 µM (top of the series); further: nearly all actives have a fitted effect of over 55% in size; further: potency means the concentration at half of the fitted maximal effect
# How it was run: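 Released BODIPY-GDP fluoresces less than Rap1-bound BODIPY-GDP; the signal is followed at 480/540 nm at 5-min intervals over 30 min, after 5 min at room temperature. Reactions contain 100 nM EPAC1, 250 nM RAP1B-BODIPY-GDP and 50 uM GDP; results are normalized to ATA and DMSO.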
# [3] = biological target: Rap guanine nucleotide exchange factor 3 (Homo sapiens) (UniProt O95398); test: Confirmatory qHTS for agonist of cAMP-regulated guanine nucleotide exchange factor 3 (EPAC1) (AID 1645881); further: nearly all actives have a fitted effect of over 75% in size; further: potency means the concentration at half of the fitted maximal effect
# [4] = biological target: Rap guanine nucleotide exchange factor 4 (Homo sapiens) (UniProt Q8WZA2); test: Confirmatory qHTS for antagonist of cAMP-regulated guanine nucleotide exchange factor 4 (EPAC2) (AID 1645885); further: nearly all actives have a fitted effect of over 25% in size; further: potency means the concentration at half of the fitted maximal effect
# [5] = biological target: Rap guanine nucleotide exchange factor 3 (Homo sapiens) (UniProt O95398); test: Counterscreen qHTS for antagonist of cAMP-regulated guanine nucleotide exchange factor 3 (EPAC1) (AID 1645888)
# How it was run: (§1)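 Measured: fluorescence of BODIPY-GDP bound to Rap1B, which falls as exchange proceeds. Conditions include 50 uM competing GDP, 5 and 30 min reads, and a later cAMP challenge for antagonist detection.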
# [6] = biological target: Rap guanine nucleotide exchange factor 3 (Homo sapiens) (UniProt O95398); test: Counterscreen qHTS for agonist of cAMP-regulated guanine nucleotide exchange factor 3 (EPAC1) (AID 1645889); further: nearly all actives have a fitted effect of over 40% in size; further: potency means the concentration at half of the fitted maximal effect
# How it was run: as §1
# [7] = biological target: Tyrosyl-DNA phosphodiesterase 1 (Homo sapiens) (UniProt Q9NUW8); test: Confirmation Assay for Inhibitors of Tyrosyl-DNA Phosphodiesterase (TDP1) (AID 489007); settings: recombinant human TDP1 enzymatic activity, dose-response; further: potency means the concentration at half of the fitted maximal effect; nearly all actives have a fitted effect of over 40% in size
# How it was run: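 Loss of AlphaScreen signal reports Tdp1 cleavage of a dual-labelled DNA substrate. Conditions: 1 nM E. coli-derived enzyme, 15 nM substrate, 15 min compound preincubation, 5 min reaction, 10 min bead incubation, all at room temperature.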
# Tumor susceptibility gene 101 protein (Homo sapiens), sequence (Q99816 whole entry, looked up): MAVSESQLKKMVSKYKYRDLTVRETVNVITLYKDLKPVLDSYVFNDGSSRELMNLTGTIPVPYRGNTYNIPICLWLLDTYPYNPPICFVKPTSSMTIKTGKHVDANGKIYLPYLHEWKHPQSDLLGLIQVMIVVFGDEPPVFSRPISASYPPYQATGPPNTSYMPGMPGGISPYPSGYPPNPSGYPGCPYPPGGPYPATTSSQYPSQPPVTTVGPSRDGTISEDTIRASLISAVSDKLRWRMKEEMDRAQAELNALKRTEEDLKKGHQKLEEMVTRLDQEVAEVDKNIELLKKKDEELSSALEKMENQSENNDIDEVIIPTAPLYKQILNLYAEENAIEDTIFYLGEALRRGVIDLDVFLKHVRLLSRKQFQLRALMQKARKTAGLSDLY
# Rap guanine nucleotide exchange factor 4 (Homo sapiens), sequence (Q8WZA2 whole entry, looked up): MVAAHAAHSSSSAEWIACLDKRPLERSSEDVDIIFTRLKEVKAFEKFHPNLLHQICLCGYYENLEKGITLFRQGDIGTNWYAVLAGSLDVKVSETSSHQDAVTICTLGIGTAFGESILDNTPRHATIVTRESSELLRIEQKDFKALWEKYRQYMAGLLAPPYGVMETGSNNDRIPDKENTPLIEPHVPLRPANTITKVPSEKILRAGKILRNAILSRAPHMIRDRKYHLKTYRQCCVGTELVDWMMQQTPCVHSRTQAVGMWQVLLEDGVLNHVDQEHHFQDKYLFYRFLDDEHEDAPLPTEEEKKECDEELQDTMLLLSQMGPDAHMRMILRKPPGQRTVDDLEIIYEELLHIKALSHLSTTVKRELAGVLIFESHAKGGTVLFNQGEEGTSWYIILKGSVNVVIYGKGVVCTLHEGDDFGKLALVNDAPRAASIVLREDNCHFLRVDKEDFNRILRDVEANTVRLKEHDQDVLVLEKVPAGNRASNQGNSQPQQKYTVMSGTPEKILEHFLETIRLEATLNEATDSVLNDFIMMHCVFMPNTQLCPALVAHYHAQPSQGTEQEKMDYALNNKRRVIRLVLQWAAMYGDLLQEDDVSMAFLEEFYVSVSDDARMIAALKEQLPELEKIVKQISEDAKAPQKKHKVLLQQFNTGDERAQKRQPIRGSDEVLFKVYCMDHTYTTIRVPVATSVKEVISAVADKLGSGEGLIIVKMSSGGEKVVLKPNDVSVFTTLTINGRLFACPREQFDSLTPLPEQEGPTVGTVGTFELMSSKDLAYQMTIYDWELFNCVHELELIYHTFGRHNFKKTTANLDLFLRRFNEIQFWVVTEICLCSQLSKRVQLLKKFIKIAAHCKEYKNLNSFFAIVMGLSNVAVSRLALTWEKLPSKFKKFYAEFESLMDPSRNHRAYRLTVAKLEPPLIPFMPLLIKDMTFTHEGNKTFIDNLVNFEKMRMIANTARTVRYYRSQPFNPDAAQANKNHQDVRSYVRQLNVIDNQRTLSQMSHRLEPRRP
# Rap guanine nucleotide exchange factor 3 (Homo sapiens), sequence (O95398 whole entry, looked up): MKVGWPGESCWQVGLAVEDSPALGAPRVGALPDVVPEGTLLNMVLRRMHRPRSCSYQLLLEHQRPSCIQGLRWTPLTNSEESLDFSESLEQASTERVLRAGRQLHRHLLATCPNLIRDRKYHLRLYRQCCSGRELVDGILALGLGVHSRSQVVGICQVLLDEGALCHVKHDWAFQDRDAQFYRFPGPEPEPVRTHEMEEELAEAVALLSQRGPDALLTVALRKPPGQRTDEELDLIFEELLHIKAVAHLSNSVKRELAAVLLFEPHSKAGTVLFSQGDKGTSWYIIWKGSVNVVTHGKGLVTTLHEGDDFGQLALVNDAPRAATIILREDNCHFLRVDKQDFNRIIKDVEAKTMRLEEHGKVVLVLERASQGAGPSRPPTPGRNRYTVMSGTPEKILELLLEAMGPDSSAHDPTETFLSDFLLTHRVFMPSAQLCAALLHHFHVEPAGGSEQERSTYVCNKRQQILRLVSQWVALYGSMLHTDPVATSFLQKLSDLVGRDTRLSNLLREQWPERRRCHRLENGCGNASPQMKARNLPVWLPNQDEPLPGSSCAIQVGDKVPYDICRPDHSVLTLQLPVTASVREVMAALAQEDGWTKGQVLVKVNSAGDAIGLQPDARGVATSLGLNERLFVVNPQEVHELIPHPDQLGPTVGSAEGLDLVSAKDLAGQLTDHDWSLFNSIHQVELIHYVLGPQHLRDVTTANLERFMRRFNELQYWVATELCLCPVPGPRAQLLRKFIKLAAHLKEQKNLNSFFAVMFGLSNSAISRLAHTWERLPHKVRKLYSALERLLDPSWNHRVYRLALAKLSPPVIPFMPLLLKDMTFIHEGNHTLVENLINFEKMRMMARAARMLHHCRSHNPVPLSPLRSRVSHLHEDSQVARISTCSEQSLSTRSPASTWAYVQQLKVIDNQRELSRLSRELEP
# Tyrosyl-DNA phosphodiesterase 1 (Homo sapiens), sequence (Q9NUW8 whole entry, looked up): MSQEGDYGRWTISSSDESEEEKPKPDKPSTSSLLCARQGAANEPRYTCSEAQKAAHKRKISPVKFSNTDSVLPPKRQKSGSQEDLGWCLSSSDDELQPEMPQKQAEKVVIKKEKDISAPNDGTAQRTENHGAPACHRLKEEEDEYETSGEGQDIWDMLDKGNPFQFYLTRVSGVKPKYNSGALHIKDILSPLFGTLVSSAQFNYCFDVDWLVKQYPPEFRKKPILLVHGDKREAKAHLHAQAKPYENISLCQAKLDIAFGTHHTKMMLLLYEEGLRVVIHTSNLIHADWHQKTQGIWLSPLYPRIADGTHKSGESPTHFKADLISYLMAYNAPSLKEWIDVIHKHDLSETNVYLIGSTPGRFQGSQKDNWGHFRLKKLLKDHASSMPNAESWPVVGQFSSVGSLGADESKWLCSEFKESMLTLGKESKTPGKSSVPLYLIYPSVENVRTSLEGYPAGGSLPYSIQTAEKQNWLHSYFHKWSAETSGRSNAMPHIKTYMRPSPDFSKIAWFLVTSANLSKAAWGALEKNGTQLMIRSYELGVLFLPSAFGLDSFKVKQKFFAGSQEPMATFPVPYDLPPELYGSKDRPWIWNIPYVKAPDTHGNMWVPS
Compound,Potency [1],Potency [2],Potency [3],Potency [4],Potency [5],Potency [6],Potency [7],"activity change, negative = inhibition [5]"
CCc1ccc[n+](-c2[nH]c(=O)sc2/C=N/NC([S-])=Nc2ccccc2)c1,14.6 µM (active),inactive,inactive,inactive,inactive,50.1 µM (active),–,–
O=C1C=C(c2ccccc2Oc2ccccc2)C[C@@H](c2ccc3c(c2)OCO3)C1,–,inactive,inactive,inactive,inactive,inactive,–,–
Cc1ccc([N+](=O)[O-])cc1NC(=O)CN(C1CCCCC1)S(=O)(=O)c1ccc(Cl)cc1,–,inactive,inactive,8.49 µM (active),inactive,inactive,–,–
Nc1nc2ccccc2n1S(=O)(=O)c1ccc([N+](=O)[O-])cc1,–,inactive,inactive,inactive,inactive,inactive,–,–
O=C1COc2ccc(C(=O)COC(=O)c3ccc4ccccc4n3)cc2N1,–,75.7 µM (active),inactive,inactive,inactive,inactive,–,–
Nc1cccc2c(O)cc(S(=O)(=O)O)cc12,18.3 µM (active),13.5 µM (active),50.1 µM (active),0.757 µM (active),inactive,79.4 µM (active),–,–
CCn1nc(C)c(C(=O)Nc2cc(Oc3ccc(Cl)cc3)cc([N+](=O)[O-])c2)c1C,–,inactive,inactive,inactive,inactive,inactive,–,–
N#CC1=C2N=C(N)c3c(sc4c3CCCCC4)N2C2=C(C(=O)CCC2)C1c1ccccc1 (stereo not drawn),–,inactive,inactive,inactive,inactive,inactive,–,–
Cc1ccc2nc(SCC(=O)c3c(N)n(C4CC4)c(=O)[nH]c3=O)[nH]c2c1,–,inactive,inactive,inactive,inactive,inactive,–,–
COc1ccc(N=Nc2nc3ccc(Br)cc3n2C)cc1,–,inactive,inactive,inactive,inactive,50.1 µM (active),–,–
CCCc1nn2c(=O)cc(COC(=O)c3ccc(NC(=O)COc4ccccc4F)cc3)nc2s1,–,inactive,inactive,inactive,inactive,inactive,–,–
COc1ccccc1NC(=O)Cc1ccc(-c2ccccc2)cc1,–,inactive,inactive,inactive,–,inactive,–,–
CN(Cc1ccccc1)c1nc(-c2ccc(F)cc2)cc(C(F)(F)F)n1,–,inactive,inactive,0.0849 µM (active),inactive,inactive,28.2 µM (active),–
CCn1cc(C=C2C(=O)c3ccccc3C2=O)c2ccccc21,14.6 µM (active),inactive,inactive,inactive,inactive,inactive,–,–
O=C(O)c1ccccc1-c1ccc(/C=C/c2cc(C(F)(F)F)[nH]c(=O)n2)o1,inactive,inactive,89.1 µM (active),inactive,–,–,–,309% [at 30.8 µM]
O=C(C(=Cc1ccccc1)c1ccccc1)c1ccccc1,–,inactive,inactive,inactive,inactive,inactive,–,–
COc1ccc(N2CCN(CC(O)COc3ccc(C(C)C)c(C)c3)CC2)cc1 (stereo not drawn),–,inactive,inactive,inactive,inactive,inactive,–,–
COc1ccc(C(=O)Nc2ccc(NC(=O)c3cccs3)cc2)cc1OC,–,inactive,inactive,inactive,inactive,inactive,–,–
Nc1ccc2c(O)cc(S(=O)(=O)O)cc2c1,–,4.26 µM (active),inactive,inactive,inactive,inactive,–,–
Oc1[nH]c2ccccc2c1N=Nc1ccccc1F,–,inactive,inactive,inactive,inactive,11.2 µM (active),–,–
CCOc1ccc(NC2c3ccccc3C(=O)N2Cc2ccco2)cc1 (stereo not drawn),–,inactive,inactive,inactive,inactive,inactive,–,–
CCN(CC)CC#CCOC(c1ccccc1)c1ccccc1,–,inactive,inactive,37.9 µM (active),inactive,inactive,–,–
COc1cc([N+](=O)[O-])ccc1-c1ccc(/C=C2\C(=O)ON=C2c2ccccc2)o1,–,19 µM (active),inactive,inactive,inactive,inactive,–,–
CCOc1nc(-c2ccccc2Cl)nc2ccccc12,–,inactive,inactive,–,inactive,–,–,–
COc1c(Cl)cc(Cl)cc1CNc1ccc(S(N)(=O)=O)cc1,–,inactive,inactive,–,inactive,–,–,–
COC(=O)C1=NN(c2ccccc2)C2(S1)SC(C(C)=O)=C(C)N2c1ccccc1 (stereo not drawn),–,inactive,inactive,–,inactive,–,–,–
COc1cc(N)ccc1-c1cc2ccccc2oc1=O,–,inactive,inactive,–,inactive,–,–,–
COC(=O)c1ccc2nc(-c3ccc(Cl)cc3)c(Cc3cccc(F)c3)n2c1,–,inactive,inactive,–,inactive,–,–,–
